aSyn UTR act: Activators working through SNCA 5'UTR binding (MLPCN) | alpha-synuclein 5'UTR reporter, activators screen | activity score, % (tested at 7.5 µM), hits read low | 300,000 compounds, 7.1% hits; in the data active means activity score below about -60%
Numbers stand for hits. A selection follows.

Screening COc1ccc(/C=C/C(=O)Nc2ccccc2C(=O)O)cc1 returned aSyn UTR act inactive.
Screening O=C(NC1CCCC1)c1cc2c(ccc3ccccc32)o1 returned aSyn UTR act -202.3.
Screening O=C(NC12CC3CC(CC(C3)C1)C2)c1ccc(-c2cccc(Cl)c2)o1 returned aSyn UTR act -133.
For COc1cc(/C=N/NC(=O)c2ccncc2)ccc1OCC(=O)Nc1ccc(C)c(C)c1 the results were aSyn UTR act -76.
`O=C(O)c1ccc(N/N=C/c2cccc3cccnc23)cc1` gave aSyn UTR act -89.2.
Screening O=C(CSc1nc2ccccc2s1)c1ccc(O)cc1O returned aSyn UTR act -66.
O=C(Nc1ccc(Cl)c(S(=O)(=O)N2CCOCC2)c1)c1ccc2c(c1)OCCO2 was read as aSyn UTR act -65.
O=C(c1ccccc1)c1cnc(Nc2ccccc2Cl)s1 was read as aSyn UTR act -96.
For CN1CCc2c(sc(NC(=O)c3ccc([N+](=O)[O-])o3)c2C(N)=O)C1 the results were aSyn UTR act inactive.
Screening FC(F)Oc1ccccc1/C=N/Nc1nc2ccccc2o1 returned aSyn UTR act -165.
`CCCCC(=O)/C=C/n1c(=S)oc2ccccc21` gave aSyn UTR act -151.
For CCn1c(Cn2nnc(-c3ccccc3)n2)nnc1SCC(=O)Nc1ccc(C(C)=O)cc1 the results were aSyn UTR act -92.
Cc1ccc(N2CCN(C(=O)c3ccccc3NC(=O)c3ccccc3C(=O)O)CC2)cc1 was read as aSyn UTR act -100.
O=C(Nc1ccc(F)cc1)Nc1cc(OCC(F)(F)F)cc(OCC(F)(F)F)c1 was read as aSyn UTR act inactive.
Screening O=C(CCl)Nc1cccc(-c2cnc3ccccc3n2)c1 returned aSyn UTR act -622.
For Cc1nc2ccc(NC(=O)c3ccccc3)cc2s1 the results were aSyn UTR act -106.
`COc1cccc(NC(=O)c2ccco2)c1` gave aSyn UTR act -116.
`O=C(/C=C/c1cccs1)Nc1cccnc1` gave aSyn UTR act -175.
For COC(=O)Cc1nc(NC(=O)c2cccs2)sc1C the results were aSyn UTR act -81.6.
CC(C)C(O)C1CCN(Cc2nc(-c3cccs3)no2)CC1 (centres undefined) was read as aSyn UTR act -107.7.
Screening COc1ccc(CCC(=O)NCCS(=O)(=O)N2CCN(c3ccccc3OC)CC2)cc1 returned aSyn UTR act -112.
`O=C1/C(=C/N(C(=O)c2ccco2)c2ccc(Cl)cc2)Sc2ccccc21` gave aSyn UTR act -184.
`CCC(=O)Nc1ccccc1C(=O)C(=O)Nc1ccccc1` gave aSyn UTR act -70.
Screening Cc1c(C(=O)N/N=C/c2ccc(N(C)C)cc2)[nH]c2ccc(Cl)cc12 returned aSyn UTR act inactive.
Screening Fc1ccccc1/C=N/Nc1ccc(Cl)nn1 returned aSyn UTR act -110.
For COc1ccc(OC)c(NC(=O)c2cc(-c3cc(C)c(C)cc3O)n[nH]2)c1 the results were aSyn UTR act -95.
`N/C(=N\OC(=O)C1CCCCC1)c1ccc(Br)cc1` gave aSyn UTR act -217.3.
CCC(C)N(CC(=O)Nc1cccc(C)c1C)C(=O)CCl (centres undefined) was read as aSyn UTR act -88.
CCOC(=O)c1ccc2nc(C)c(CCC(C)=O)c(Cl)c2c1 was read as aSyn UTR act -108.
For CC(=O)Oc1ccc(-c2csc(Nc3ccc(Cl)cn3)n2)cc1 the results were aSyn UTR act -135.
CCOC(=O)c1[nH]cnc1N=Nc1c(O)ccc2ccccc12 was read as aSyn UTR act inactive.
Screening Cc1ccc2nc(NC(=O)C3CCN(S(=O)(=O)c4cnc[nH]4)CC3)sc2c1 returned aSyn UTR act -78.0.
`COc1ccc(-n2nc3cc(C)c(N)c(Br)c3n2)cc1` gave aSyn UTR act -89.
`Cn1c(-c2ccc3c(c2)OCO3)cnc1NCc1ccccc1` gave aSyn UTR act -103.6.
Screening N#Cc1ccccc1COc1ccc(/C=C/C(=O)O)cc1 returned aSyn UTR act inactive.
For COc1cc(C(=O)Nc2nc3ccccc3[nH]2)ccc1OC(F)F the results were aSyn UTR act -233.
For O=C(Nc1ccccc1)OCc1ccccn1 the results were aSyn UTR act -102.
`O=C(Cn1nnc2ccccc21)c1ccc(Br)cc1` gave aSyn UTR act -82.
Screening CCOC(=O)Cc1csc(NC(=O)/C=C/c2ccc(Cl)cc2)n1 returned aSyn UTR act -64.
CC(C)(C)c1ccc(C(=O)Nc2cccnc2)cc1 was read as aSyn UTR act -91.
O=C(NNc1nc2ccccc2s1)Nc1ccccc1 was read as aSyn UTR act -255.
For CNS(=O)(=O)c1ccc(NC(=O)c2ccccn2)cc1 the results were aSyn UTR act -73.
O=C(Nc1ccc2c(c1)OCO2)c1cccc(S(=O)(=O)N2CCCC2)c1 was read as aSyn UTR act -104.
`S=C(Nc1ccccc1Cl)N1CCC(c2ccccc2)C1` (centres undefined) gave aSyn UTR act -120.
`CSc1ccc2c(c1)N(CCC1CCCCN1C)c1ccccc1S2` (centres undefined) gave aSyn UTR act inactive.
Screening O=C(O)c1cccc(Nc2nc(-c3cc4ccccc4oc3=O)cs2)c1 returned aSyn UTR act -98.1.
Screening Cc1cccc(/C=C/C(=O)c2ccc(N3CCOCC3)cc2)c1 returned aSyn UTR act -114.
Screening COc1ccc(Nc2nc(-c3cccnc3)cs2)c(OC)c1 returned aSyn UTR act -175.
Screening Cn1c(=N)n(CC(=O)c2ccccc2)c2ccccc21 returned aSyn UTR act inactive.
`O=C(Nc1ccn(Cc2ccc(Cl)cc2)n1)c1ccc2c(c1)OCO2` gave aSyn UTR act -70.4.
For O=C1CN(c2nc(-c3cccnc3)nc3scc(-c4ccccc4)c23)CCN1 the results were aSyn UTR act -90.
Screening O=C(Nc1ccc(NC(=O)C2CC2)nc1)c1cccs1 returned aSyn UTR act -96.
CC(C)c1ccccc1NC(=O)COC(=O)CCN1C(=O)/C(=C\C=C\c2ccccc2)SC1=S was read as aSyn UTR act inactive.
CCN(CC)c1ccc(/C=N/NC(=O)c2nnn(-c3nonc3N)c2C(C)C)c(O)c1 was read as aSyn UTR act inactive.
`COc1ccc(C(=O)Nc2ccccc2C(=O)Nc2ccncc2)cc1` gave aSyn UTR act -105.
Screening O=C(Oc1ccc(N2C(=O)CCC2=O)cc1)c1ccccc1Cl returned aSyn UTR act inactive.
`CC(C)OC(=O)c1ccc(N2CCN(c3ccccc3F)CC2)nc1` gave aSyn UTR act -68.
O=C(Nc1ccc(NC(=O)C2CCCCC2)nc1)c1ccccn1 was read as aSyn UTR act -108.
Screening CC(C)C(=O)Nc1ccc(NC(=O)c2ccccc2Cl)nc1 returned aSyn UTR act -115.0.
For COc1cccc(NC(=O)C2=COCCO2)c1 the results were aSyn UTR act -64.
Screening O=C(/C=C/c1ccccc1)Nc1ccc(Cl)cn1 returned aSyn UTR act -95.
Screening Cc1ccc(N/N=C/c2ccc3c(c2)OCCO3)cc1Cl returned aSyn UTR act -86.9.
Screening Cc1cc(C(=O)COc2ccccc2C(N)=O)c(C)n1C1CC1 returned aSyn UTR act -76.
For CC(C)(C)c1csc(NC(=O)c2cccs2)n1 the results were aSyn UTR act -84.
